Data taken from PubChem BioAssay.
Activity calls are given as the source filed them.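 The calls were made as follows, unless noted: active = fluorescence slope after compound addition differing from the mean of all screened samples at 99.7% confidence, in either direction; inactive = the rest.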

target: Voltage-gated potassium channel subunit beta-2 (Rattus norvegicus) (UniProt P62483); assay: enhancers of rat Kvbeta2 NADPH turnover – biochemical, NADPH fluorescence, primary screen (AID 623;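 active = NADPH fluorescence slope more negative than the mean of all samples by about 3 SD, 99.7% confidence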;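 also: fluorescence intensity change per second fitted from 20 to 320 s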); conditions: Recombinant KvBeta, NADPH fluorescence decrease slope, 10 min; at 10 µM; active compounds read low
Sequence (P62483 whole entry, looked up): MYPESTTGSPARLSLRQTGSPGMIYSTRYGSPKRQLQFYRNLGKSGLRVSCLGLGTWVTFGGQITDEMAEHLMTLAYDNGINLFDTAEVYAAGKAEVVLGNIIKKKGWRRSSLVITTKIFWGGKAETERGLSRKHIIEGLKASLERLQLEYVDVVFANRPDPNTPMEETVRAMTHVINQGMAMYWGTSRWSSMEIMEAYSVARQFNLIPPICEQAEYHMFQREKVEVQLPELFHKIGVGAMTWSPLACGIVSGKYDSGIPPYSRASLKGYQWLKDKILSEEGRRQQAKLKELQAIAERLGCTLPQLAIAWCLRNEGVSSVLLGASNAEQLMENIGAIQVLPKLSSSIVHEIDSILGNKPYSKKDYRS

NADPH fluorescence slope, inactive:
CCOC(=O)c1c(NC(=O)OC)sc2c1CCC2 -1.5e-05, CCn1c(SCC(=O)N2c3ccccc3CCc3ccccc32)nc2c1c(=O)n(C)c(=O)n2C -8.1e-05, COc1cccc(C(=O)Nc2c(C(N)=O)oc3ccccc23)c1 -4.8e-05, Cc1cc(C(=O)Nc2nnc(C(F)(F)F)s2)no1 1.8e-05, CC(Oc1ccccc1)C(=O)NC1CCN(Cc2ccccc2)CC1 (stereo not drawn) -1.8e-05, COC(=O)[C@H](CCSC)NC(=O)Nc1cc(C)ccc1C -3.2e-05, COc1ccc(NC(=O)CC2Oc3ccccc3NC2=O)cc1 (stereo not drawn) -3.2e-05, Oc1ccc(Nc2nc(-c3ccc(O)cc3)cs2)cc1 -4.3e-05, COc1ccc(OC)c(C2CC(=O)NC(SC)=C2C#N)c1 (stereo not drawn) -3.6e-05, COc1ccccc1CC(NC(C)=O)C(=O)NC1CCN(c2nnnn2-c2ccccc2)CC1 (stereo not drawn) 1.1e-06, COc1ccc(-c2nnc(SC(C)C(=O)Nc3nccs3)n2-c2ccccc2)cc1OC (stereo not drawn) 2.4e-05, CC(=O)N1CCN(S(=O)(=O)c2ccc(S(=O)(=O)NCC(C)C)cc2)CC1 -3.9e-05, CCCN(CCC)CCNS(=O)(=O)c1ccc2c(c1)oc(=O)n2C -3.3e-05, CCOC(=O)C1=C(C)NC(=O)NC1c1ccc(Br)s1 (stereo not drawn) -6.2e-05, COc1ccc(CC(=O)Nc2ccc(OC)c(NC(=O)c3ccco3)c2)cc1 9.4e-05, Nn1c(SCC(=O)Nc2ccc(S(=O)(=O)N3CCCC3)cc2)nnc1C(F)(F)F -6.5e-05, O=C1C2C3C=CC(C3=C3CCCCC3)C2C(=O)N1c1ccccc1 (stereo not drawn) -3.9e-06, CCC(=O)Nc1cc(C)c(NC(=O)C23CC4CC(CC(C4)C2)C3)cn1 -3.3e-05, O=C(c1ncc[nH]1)c1ccccc1C(=O)N1CCOCC1 -0.000166, CCc1ccc(NC(=O)CS(=O)CC(=O)NC(C)CCc2ccco2)cc1 (stereo not drawn) -1.8e-05, N#Cc1nc(COc2ccccc2Cl)oc1N1CCCCCC1 -5e-05, O=C(c1ccco1)N1CCN(c2nc(C(F)(F)F)nc3c2nnn3Cc2ccccc2)CC1 -5.9e-05, Cc1ccc2c(c1)-c1c(cnn1CC(=O)NC(C)CCc1ccco1)CO2 (stereo not drawn) -2e-05, CCC1(CC)C(=O)N(C)C(=O)NC1=NCc1ccccc1 2e-05

target: Alpha-2C adrenergic receptor (Homo sapiens) (UniProt P18825); assay: compounds altering alpha2C-coupled GIRK flux – cell-based, HEK293 alpha2C/GIRK1/2, thallium flux, primary screen (AID 624); conditions: thallium flux BTC fluorescence, at 10 µM, actives lie on both sides;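 also: slope of fluorescence ratio to pre-addition baseline per second over 15 to 24 s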
Sequence (P18825 whole entry, looked up): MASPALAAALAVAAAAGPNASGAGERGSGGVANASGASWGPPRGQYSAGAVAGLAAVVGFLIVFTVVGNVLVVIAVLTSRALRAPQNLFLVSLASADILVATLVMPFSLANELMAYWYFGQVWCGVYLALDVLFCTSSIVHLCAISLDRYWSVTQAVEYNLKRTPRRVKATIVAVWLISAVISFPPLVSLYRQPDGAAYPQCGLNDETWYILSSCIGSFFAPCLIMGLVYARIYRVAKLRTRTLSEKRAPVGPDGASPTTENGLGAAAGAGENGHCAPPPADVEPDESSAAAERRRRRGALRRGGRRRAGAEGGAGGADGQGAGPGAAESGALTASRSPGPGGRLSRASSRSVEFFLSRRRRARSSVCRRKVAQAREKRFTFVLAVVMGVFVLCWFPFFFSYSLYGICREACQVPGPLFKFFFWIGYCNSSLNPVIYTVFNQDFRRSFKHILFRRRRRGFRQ

slope, inactive:
Cc1cc(C)c(C#N)c(SCC(=O)Nc2ccc(S(=O)(=O)Nc3onc(C)c3C)cc2)n1 0.00553, CC(C)c1ccc(C(O)c2cnc(C(C)C)n2C)cc1 (stereo not drawn) 0.00678, CN1CCN(S(=O)(=O)c2ccc(NC(=O)c3ccc(F)cc3)cc2)CC1 0.00505, O=c1c2[nH]c3cccc(Cl)c3c2ncn1CCN1CCCCC1 0.00476, COc1ccc(OC)c(C(=O)CSc2nc3ncccc3[nH]2)c1 0.00695, O=C(CC(CC(=O)c1ccccc1)C(=O)O)c1ccccc1 0.0059, CCOc1ccc2nc(Nc3nc4c(c(=O)[nH]3)CCC4)nc(C)c2c1 0.00628, CCOC(=O)Cn1c(S(=O)(=O)Cc2ccccc2)nc2ccccc21 0.00594, CC(C)NC(=O)Nc1cccs1 0.00565, CC(C)COC(=O)C1[C@H]2C(=O)N(Cc3cccs3)C[C@]23C=C[C@H]1O3 (stereo partly drawn) 0.00385, CN(C)S(=O)(=O)c1ccc(S(=O)(=O)N(Cc2ccco2)Cc2ccccc2Cl)cc1 0.00696, COc1cccc(N(C(=O)c2ccco2)C(C(=O)NC2CCCC2)c2ccc(N(C)C)cc2)c1 (stereo not drawn) 0.00648, CCOc1ccc(Cn2nnc(C(=O)Nc3ccc(OC)cc3OC)c2N)cc1 0.00559, CC(NC(=O)c1ccc2c(c1)OCO2)C(c1cccs1)N1CCOCC1 (stereo not drawn) 0.00632, Cn1c(=N)c(S(=O)(=O)c2ccccc2)cc2c(=O)n3ccccc3nc21 0.00488, CCOC(=O)c1c(NC(=O)OC)sc2c1CCC2 0.00667, CCn1c(SCC(=O)N2c3ccccc3CCc3ccccc32)nc2c1c(=O)n(C)c(=O)n2C 0.0052, COc1cccc(C(=O)Nc2c(C(N)=O)oc3ccccc23)c1 0.00682, Cc1cc(C(=O)Nc2nnc(C(F)(F)F)s2)no1 0.00633, CC(Oc1ccccc1)C(=O)NC1CCN(Cc2ccccc2)CC1 (stereo not drawn) 0.00578, COC(=O)[C@H](CCSC)NC(=O)Nc1cc(C)ccc1C 0.00712, COc1ccc(NC(=O)CC2Oc3ccccc3NC2=O)cc1 (stereo not drawn) 0.00626, Oc1ccc(Nc2nc(-c3ccc(O)cc3)cs2)cc1 0.00332, COc1ccc(OC)c(C2CC(=O)NC(SC)=C2C#N)c1 (stereo not drawn) 0.00545, COc1ccccc1CC(NC(C)=O)C(=O)NC1CCN(c2nnnn2-c2ccccc2)CC1 (stereo not drawn) 0.00623, COc1ccc(-c2nnc(SC(C)C(=O)Nc3nccs3)n2-c2ccccc2)cc1OC (stereo not drawn) 0.0047, CC(=O)N1CCN(S(=O)(=O)c2ccc(S(=O)(=O)NCC(C)C)cc2)CC1 0.00517, CCCN(CCC)CCNS(=O)(=O)c1ccc2c(c1)oc(=O)n2C 0.00461, CCOC(=O)C1=C(C)NC(=O)NC1c1ccc(Br)s1 (stereo not drawn) 0.00543, COc1ccc(CC(=O)Nc2ccc(OC)c(NC(=O)c3ccco3)c2)cc1 0.00901, Nn1c(SCC(=O)Nc2ccc(S(=O)(=O)N3CCCC3)cc2)nnc1C(F)(F)F 0.00607, O=C1C2C3C=CC(C3=C3CCCCC3)C2C(=O)N1c1ccccc1 (stereo not drawn) 0.00655, CCC(=O)Nc1cc(C)c(NC(=O)C23CC4CC(CC(C4)C2)C3)cn1 0.00598, O=C(c1ncc[nH]1)c1ccccc1C(=O)N1CCOCC1 0.00482, CCc1ccc(NC(=O)CS(=O)CC(=O)NC(C)CCc2ccco2)cc1 (stereo not drawn) 0.00694, N#Cc1nc(COc2ccccc2Cl)oc1N1CCCCCC1 0.00512, O=C(c1ccco1)N1CCN(c2nc(C(F)(F)F)nc3c2nnn3Cc2ccccc2)CC1 0.00661, Cc1ccc2c(c1)-c1c(cnn1CC(=O)NC(C)CCc1ccco1)CO2 (stereo not drawn) 0.00658, CCC1(CC)C(=O)N(C)C(=O)NC1=NCc1ccccc1 0.0048
